Assay outcomes: PubChem, National Center for Advancing Translational Sciences (NCATS)
In the library only some 7.9% were active in any assay of this set; here they are far more common.
KB-V1 cytotox = qHTS assay for MDR1-selective chemotherapeutics: Primary screen using the drug-selected MDR subline cells KB-V1 | actives 3.4% (n = 400,000) | KB-V1 MDR cells viability, CellTiter-Glo, 72 h | AID 1347076, 2019 | Potency, µM (highest dose often 46.1 µM), hits mostly cytotoxic; further: on the % scale 0 is the no-effect control and ±100 the full control effect; nearly all actives have a fitted effect of over 60% in size
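Cells of the MDR subline KB-V1 are plated, dosed with compound at multiple concentrations, and incubated 72 h at 37 degrees C; CellTiter-Glo is then added and luminescence read after 10 min.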
KB-3-1 tox = qHTS assay for MDR1-selective chemotherapeutics: Primary screen using the parental adenocarcinoma cell KB-3-1 | actives 1.4% (n = 400,000) | KB-3-1 viability, CellTiter-Glo ATP luminescence, 72 h | Potency, µM (series often up to 46.1 µM), actives largely listed as cytotoxic | AID 1347075, 2019; further: on the % scale 0 is the no-effect control and ±100 the full control effect; nearly all actives have a fitted effect of over 60% in size
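Cells are dispensed, compounds pinned in, plates held at 37 °C for 72 h, then CellTiter-Glo is added and luminescence read after 10 minutes. Cell line: parental KB-3-1 in phenol-red-free DMEM, 10% FBS.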
HT1080 IDH1KD tx = qHTS for induction of synthetic lethality in tumor cells producing 2HG: qHTS for the HT-1080-IDH1KD cell line; AID 686971, 2013; Potency, µM (top dose mostly 46.1 µM), for inactives: at the highest dose activity, negative = toxicity, usual class: cytotoxic; actives 2% (n = 360,000); HT-1080 IDH1 knockdown viability, ATP luminescence, 48 h;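 further: 0% = DMSO wells and -100% = cell-free medium wells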
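After a 2 h attachment period, IDH1KD HT-1080 cells took pin-transferred compound for 48 h at 37 °C; ATP-based luminescence after 10 min room-temperature reagent incubation reported viability.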
SW480 rerep = A quantitative high throughput screen for small molecules that induce DNA re-replication in SW480 colon adenocarcinoma cells; Potency, µM (titrated, usually from 46.1 µM), for inactives: top-dose re-replication activation, most hits filed as activators; AID 624297, 2012; SW480 DNA re-replication, Hoechst DNA content imaging, 48 h; actives 1.8% (n = 340,000); further: % of control where 0% means no effect; nearly all actives have a fitted effect of over 55% in size
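DNA re-replication was detected as more nuclei of elevated Hoechst intensity after 48 hr exposure to compound (23 nL pinned per well of 250 cells).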
HT1080NT lethal = qHTS for induction of synthetic lethality in tumor cells producing 2HG: qHTS for the HT-1080-NT fibrosarcoma cell line. Potency, µM (titrated, usually from 46.1 µM), for inactives: top-dose activity, negative = less viability, actives largely listed as cytotoxic. actives 1.6% (n = 360,000). HT-1080-NT fibrosarcoma viability, CellTiter-Glo ATP luminescence, 48 h;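 further: NT is the 2HG producing partner of a matched IDH1 knockdown line; 0% = DMSO-treated cells and -100% = media-only wells without cells; nearly all actives have a fitted effect of over 55% in size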
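HT-1080-NT; 750 cells/well; 5% FBS RPMI; 48 h compound, 37 degrees C; CellTiter-Glo luminescence; curve fitting and curve-class assignment.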
MCF10A rerep = A quantitative high throughput screen for small molecules that induce DNA re-replication in MCF 10a normal breast cells; Potency, µM (titrated, usually from 46.1 µM), for inactives: at the highest dose activity, positive = re-replication, hits mostly activators; MCF 10A DNA re-replication, Hoechst nuclear intensity, 48 h; actives 2.9% (n = 350,000); further: % of control where 0% means no effect; nearly all actives have a fitted effect of over 50% in size
* marks the source's active call; other numbers are inactive results; i = inactive; ? = inconclusive; nt = not tested or not shown; [ ] = another dose, or the depositor's remark. The call rests on the fitted dose curve; in most records, active means well fitted curve in the direction sought with a large enough effect; inconclusive means small, poorly fitted or top-dose-only effect, or another doubt; inactive means no such curve, though single readings can be large; an effect the other way counts as inactive or inconclusive. Potency means the concentration at half of the fitted maximal effect.

SMILES | KB-V1 cytotox | KB-3-1 tox | HT1080 IDH1KD tx | SW480 rerep | HT1080NT lethal | MCF10A rerep
COc1ccc2ccccc2c1C1NC(=O)c2ccccc2N1 (stereo not given) | 5.8µM* | 2.3µM* | ? | 8.2µM* | 5.2µM* | 5.2µM*
COc1ccc(C2NN=C(c3ccc(C)cc3)S2)cc1 (stereo not given) | i | i | 15% | -13% | 12% | 0%
Cc1ccc2nc(CS)[nH]c2c1 | i | i | nt | nt | nt | nt
COc1ccc(COc2cc(-c3cccc(OC)c3)nc3ccc(NC(=O)c4ccc(N(C)C)cc4)cc23)cc1 | i | 4.6µM* | 6.5µM* | 9.2µM* | ? | 5.8µM*
O=C(NNC(=O)c1cc(Br)ccc1O)c1csc(N2CCOCC2)n1 | ? | ? | ? | 4.1µM* | -24% | -1%
Cc1ccc(S(=O)(=O)NCCC(=O)NC2CCCCCC2)cc1C | 18µM* | i | 2% | -2% | 2% | 0%
CN(C)Cc1cc(C(F)(F)F)ccc1C(O)(c1ccccc1)c1ccccc1 | 21µM* | ? | -2% | ? | -15% | 21%
CCCCOc1ccc(CN=C(N)N)cc1Cl | i | ? | ? | 20% | ? | ?
COc1ccccc1CNC(=O)c1sc2nc3n(c(=O)c2c1C)CCC3 | i | i | nt | nt | nt | nt
CN(Cc1ccc(Br)s1)C(=O)CNC(=O)c1ccc2c(c1)OCO2 | 21µM* | i | 1% | -8% | -1% | -1%
COc1cc(NCCCC(C)N)c2ncccc2c1 (stereo not given) | i | ? | 21µM* | ? | 21µM* | 17%
COc1cccc(N2CCN(C(=O)CCc3c(C)nc4c(c3C)c(=O)n(C)c(=O)n4C)CC2)c1 | i | i | nt | nt | nt | nt
O=C(N/N=C/c1ccccc1F)C(=O)N1CCCCCC1 | i | i | 0% | -19% | 7% | -14%
CCOC(=O)CSC1=C(C#N)C(c2ccc(Cl)cc2)CC(=O)N1 (stereo not given) | i | i | -5% | 9% | -10% | 2%
CCc1ccc(NC(=O)COc2ccc(/C=C(/C#N)c3nc4ccccc4[nH]3)cc2OC)cc1 | ? | 1.5µM* | ? | ? | ? | ?
Cc1cccc(-c2nc(Nc3cccc(O)c3)c3ccccc3n2)c1 | i | i | 0% | 8% | -8% | 21µM*
C[N+]1(CC(=O)c2cccc([N+](=O)[O-])c2)CCOCC1 | i | i | nt | nt | nt | nt
Cc1cccc(C(=O)n2nc(C)c(S(=O)(=O)N3CCOCC3)c2C)c1 | i | i | nt | nt | nt | nt
CCCc1c(C(=O)OCC)nnc2c(-c3ccccc3)c(C)nn12 | i | i | nt | nt | nt | nt
CN(C)CC(O)COc1cccc(OCC(O)CN(C)C)c1 (stereo not given) | i | i | 12% | -3% | 0% | -1%
COc1ccc(Br)c(Cn2c(C)c(C(=O)NCc3ccc4c(c3)OCCO4)sc2=O)c1 | ? | i | 2% | nt | 2% | nt
Cc1ccc(SCC(=O)Nc2cccc(NC(=O)c3ccco3)c2)cc1 | 16µM* | i | -3% | -8% | 5% | ?
O=C(Nc1cccn2nc(COCCO)nc12)C(c1ccccc1)c1ccccc1 | i | i | 29% | nt | 2% | nt
NC1=NC(c2cn(-c3ccccc3)nc2-c2cccs2)n2c(nc3ccccc32)N1 (stereo not given) | i | i | ? | 0% | 18µM* | ?
O=C(OCC(=O)N1CCOCC1)c1ccc2[nH]c3c(c2c1)CCCC3 | i | ? | -2% | ? | 3% | -3%
SMILES | KB-V1 cytotox | KB-3-1 tox | HT1080 IDH1KD tx | SW480 rerep | HT1080NT lethal | MCF10A rerep
Cc1ccc2oc(C(=O)NCc3ccccc3)cc(=O)c2c1 | i | i | -10% | 13% | ? | 2%
COc1ccc(C(=O)NN(C)c2nc(C(F)(F)F)nc3ccccc23)cc1 | 0.73µM* | 0.82µM* | 0.0065µM* | ? | ? | 0.033µM*
CCN(CC)S(=O)(=O)c1cc(NC(=O)C(=O)c2c(-c3ccccc3)cc3ccccn23)ccc1C | i | i | -19% | 1% | -3% | 9%
C=CCSc1nc2ccccc2n1Cc1nnc(-c2cccs2)o1 | 6.5µM* | i | 0% | -1% | -5% | 1%
Cc1ccc(CSC(Nc2ccc(F)cc2)=C(C#N)C#N)cc1 | 13µM* | ? | ? | ? | ? | 13µM*
Cc1ccc(S(=O)(=O)N2c3cc(C)ccc3OCC2C(C)(C)C)cc1 (stereo not given) | ? | ? | ? | ? | ? | 16µM*
O=C(NCc1ccc2c(c1)OCO2)c1nc(S(=O)(=O)Cc2ccccc2F)ncc1Cl | i | i | ? | 11% | 16µM* | -9%
CNc1cccnc1C=NNC(N)=S | ? | ? | ? | 0.92µM* | -17% | 28%
Cc1cc(NC(=O)c2cccc(S(=O)(=O)N(C)C)c2)n(-c2ccccn2)n1 | 9.2µM* | i | -10% | 20% | 0% | ?
CC1(C)CC(=O)C2=C(C1)NC(SCC(=O)Nc1ccccc1)=C(C#N)C2c1ccco1 (stereo not given) | i | i | -2% | ? | 0% | 16µM*
O=C(O)C1CCCCC1C(=O)NC1C2CC3CC(C2)CC1C3 (stereo not given) | ? | i | 5% | 1% | 8% | 11%
c1ccc(CNc2ncnc3c2cnn3Cc2ccccc2)cc1 | ? | ? | 7.9µM* | 1% | 7.9µM* | 27%
COc1ccc(C)cc1S(=O)(=O)Nc1cccc(-c2ccc(N3CCCC3)nn2)c1 | i | i | nt | nt | nt | nt
CC1C(=O)N(Cc2cn(Cc3ccco3)nn2)CCS(=O)(=O)N1Cc1ccc(-c2ccccc2Cl)cc1 (stereo not given) | ? | i | ? | nt | ? | nt
COc1ccc(-c2cn(-c3ccc(Br)cc3)c3[n+]2CCS3)cc1 | i | 8.2µM* | -29% | -3% | -25% | 4%
COc1ccc(OCc2cc(=O)c3ccc4c(c3o2)C=CC(C)(C)O4)cc1OC | i | i | -2% | -51% | 7% | 16%
CCOCCc1nn2c(=O)cc(COC(=O)c3cccc(C)c3)nc2s1 | i | i | nt | nt | nt | nt
CCOc1cc(NC(=O)CCl)c(OCC)cc1NC(=O)CCl | ? | 21µM* | ? | 3.3µM* | ? | 6.5µM*
CCCCc1ccc(C2C3=C(CC(C)(C)CC3=O)NC3=C2C(=O)c2ccccc23)cc1 (stereo not given) | 16µM* | ? | -19% | -8% | -6% | -3%
